Assay [1] can be described thus: NCI Yeast Anticancer Drug Screen. Data for the rad50 strain (AID 155).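 Note: 0% = growth of vehicle-only cultures of the same strain.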 The settings on record: S. cerevisiae rad50 strain growth inhibition, stronger effect = higher value. In outline:
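Inhibition values express reduced yeast growth in compound-treated cultures relative to vehicle-treated controls.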

Assay [2] is described as follows: NCI Yeast Anticancer Drug Screen. Data for the mec2-1 strain (AID 157). The settings on record: S. cerevisiae mec2-1 strain, stronger effect = higher value. In short, it runs like this:
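Mutant yeast (mec2-1) grown with compound; growth inhibition relative to vehicle control reported.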

A short description of assay [3]: NCI Yeast Anticancer Drug Screen. Data for the sgs1 mgt1 strain (AID 161).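 Note: 0% = growth of cultures given vehicle only.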 Conditions: S. cerevisiae sgs1 mgt1 strain, stronger effect = higher value. In outline: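 Growth of a repair-deficient yeast mutant was monitored after compound treatment and expressed as inhibition relative to vehicle-treated cultures.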
Assay [4] can be described thus: NCI Yeast Anticancer Drug Screen. Data for the cln2 rad14 strain (AID 165).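 Note: 0% = growth equal to vehicle treated cultures.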 Conditions: S. cerevisiae cln2 rad14 strain, stronger effect = higher value. In outline: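 Readout is yeast growth inhibition versus vehicle-treated controls, using a strain with cln2 and rad14 alterations exposed to compound.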
Assay [5] can be described thus: NCI Yeast Anticancer Drug Screen. Data for the bub3 strain (AID 167). The settings on record: S. cerevisiae bub3 mutant strain, stronger effect = higher value. In short, it runs like this:
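Steps: expose the mutant yeast strain to compound; grow alongside vehicle-treated cultures; measure growth; express inhibition against the vehicle cultures.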

A short description of assay [6]: NCI Yeast Anticancer Drug Screen. Data for the mlh1 rad18 strain (AID 175). Conditions: S. cerevisiae mlh1 rad18 strain growth inhibition, stronger effect = higher value. In outline:
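Genetically defined yeast (DNA repair-deficient) exposed to compounds; growth inhibition determined relative to vehicle.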

Setting [7] is: at 5.0 µM (retest, dose inferred, filed as 0.5).
Where [8] appears, read: at 50.0 µM (retest, dose inferred, filed as 5.0).

The source of these data is PubChem BioAssay (NCI).

SMILES strings stand for the structures. Several values for one entry are separate records, joined by “and”; a condition that tells them apart may be missing. Equal values may be shown once. The panel holds about 79,000 compounds, 15% with a hit somewhere; the sample as a whole holds those more often. A structure can be active in one record and inactive in another. Activity calls are given as the source filed them. Cut-off read from the data, not from the text of the source: active = growth inhibition above about 70%; inactive = the rest.

For `Nc1nc(N)c2nc3c4ccccc4c4ccccc4c3nc2n1`, the growth inhibition is 2% (inactive) in assay [1] (setting [7]); 35% (inactive) in assay [1] (setting [8]); 56.5% (inactive) in assay [1] (at 50.0 µM); 1% (inactive) in assay [2] (setting [7]); 30% (inactive) in assay [2] (setting [8]); 38.5% (inactive) in assay [2] (at 50.0 µM). The growth inhibition is 0% (inactive) in assay [3] (setting [7]); 32% (inactive) in assay [3] (setting [8]); 21.7% (inactive) in assay [3] (at 50.0 µM); 1% (inactive) in assay [4] (setting [7]); 3% (inactive) in assay [4] (setting [8]); 68.8% (inactive) in assay [4] (at 50.0 µM). Further, the growth inhibition is 7% (inactive) in assay [5] (setting [7]); 38% (inactive) in assay [5] (setting [8]); 74.5% (active) in assay [5] (at 50.0 µM); 5% (inactive) in assay [6] (setting [7]); 44% (inactive) in assay [6] (setting [8]); 69.5% (inactive) in assay [6] (at 50.0 µM).

Regarding `CCCC1=CCCC1`, the growth inhibition in assay [1] (setting [7]) was 2% (inactive); in assay [1] (setting [8]), 8% (inactive); in assay [1] (at 50.0 µM), 91.1% (active); in assay [2] (setting [7]) it was 2% (inactive); in assay [2] (setting [8]), -6% (inactive); in assay [2] (at 50.0 µM), 92.5% (active). In addition, the growth inhibition in assay [3] (setting [7]) was -1% (inactive); in assay [3] (setting [8]), 1% (inactive); in assay [3] (at 50.0 µM), 50.9% (inactive); in assay [4] (setting [7]), 0% (inactive); in assay [4] (setting [8]), 2% (inactive); in assay [4] (at 50.0 µM) it was 50% (inactive). For the same compound, the growth inhibition is 1% (inactive) in assay [5] (setting [7]); 1% (inactive) in assay [5] (setting [8]); 96.8% (active) in assay [5] (at 50.0 µM); 0% (inactive) in assay [6] (setting [7]); 5% (inactive) in assay [6] (setting [8]); 50.2% (inactive) in assay [6] (at 50.0 µM).

On to `CCCCCCCCCCCCOS(=O)(=O)O`, for which the growth inhibition is -6% (inactive) in assay [1] (setting [7]); 29% (inactive) in assay [1] (setting [8]); -13.1% (inactive) and 99% (active) and 25.1% (inactive) in assay [1] (at 50.0 µM); -12% (inactive) in assay [2] (setting [7]); 2% (inactive) in assay [2] (setting [8]); -36.6% (inactive) and 98.2% (active) and 32.4% (inactive) in assay [2] (at 50.0 µM). Besides, the growth inhibition is -5% (inactive) in assay [3] (setting [7]); 28% (inactive) in assay [3] (setting [8]); 6.3% (inactive) and 97% (active) and 36.8% (inactive) in assay [3] (at 50.0 µM); 0% (inactive) in assay [4] (setting [7]); 36% (inactive) in assay [4] (setting [8]); 1% (inactive) and 98.4% (active) and 7.2% (inactive) in assay [4] (at 50.0 µM). Besides, the growth inhibition was -17% (inactive) in assay [5] (setting [7]); -20% (inactive) in assay [5] (setting [8]); -29.6% (inactive) and 97% (active) and 23.4% (inactive) in assay [5] (at 50.0 µM); -17% (inactive) in assay [6] (setting [7]); 29% (inactive) in assay [6] (setting [8]); -2.05% (inactive) and 98.2% (active) and 55.9% (inactive) in assay [6] (at 50.0 µM).

For `O=[N+]([O-])c1c(Br)cc(Br)c2c1Nc1c(ccc(Cl)c1Cl)S2`, the growth inhibition in assay [1] (setting [7]) is 14% (inactive); in assay [1] (setting [8]), 94% (active); in assay [1] (at 50.0 µM), 96.5% (active); in assay [2] (setting [7]), 26% (inactive); in assay [2] (setting [8]), 95% (active); in assay [2] (at 50.0 µM), 96.7% (active). The growth inhibition in assay [3] (setting [7]) is 13% (inactive); in assay [3] (setting [8]), 95% (active); in assay [3] (at 50.0 µM), 96.4% (active); in assay [4] (setting [7]), 20% (inactive); in assay [4] (setting [8]), 93% (active); in assay [4] (at 50.0 µM), 94.2% (active). Besides, the growth inhibition in assay [5] (setting [7]) is 28% (inactive); in assay [5] (setting [8]), 95% (active); in assay [5] (at 50.0 µM), 94.8% (active); in assay [6] (setting [7]), 39% (inactive); in assay [6] (setting [8]), 95% (active); in assay [6] (at 50.0 µM), 95.3% (active).

For `CC(=O)[O-].[O-]c1c(Cl)cc(Cl)cc1/C=N/Nc1ccccn1.[Zn+2]`, the growth inhibition was 5% (inactive) in assay [1] (setting [7]); 93% (active) in assay [1] (setting [8]); 96.5% (active) in assay [1] (at 50.0 µM); 16% (inactive) in assay [2] (setting [7]); 96% (active) in assay [2] (setting [8]); 87.8% (active) in assay [2] (at 50.0 µM). The growth inhibition in assay [3] (setting [7]) is 4% (inactive); in assay [3] (setting [8]), 96% (active); in assay [3] (at 50.0 µM), 98.1% (active); in assay [4] (setting [7]), -1% (inactive); in assay [4] (setting [8]), 93% (active); in assay [4] (at 50.0 µM) it was 95.5% (active). Besides, the growth inhibition is -4% (inactive) in assay [5] (setting [7]); 96% (active) in assay [5] (setting [8]); 37.2% (inactive) in assay [5] (at 50.0 µM); 3% (inactive) in assay [6] (setting [7]); 93% (active) in assay [6] (setting [8]); 97% (active) in assay [6] (at 50.0 µM).

As for `CCOC(=O)C(Cc1c[nH]c2cc([N+](=O)[O-])ccc12)NS(=O)(=O)c1ccc2ccccc2c1` (centres undefined), the growth inhibition in assay [1] (setting [7]) was -19% (inactive); in assay [1] (setting [8]), 96% (active); in assay [1] (at 50.0 µM) it was 95.3% (active); in assay [2] (setting [7]) it was 2% (inactive); in assay [2] (setting [8]), 98% (active); in assay [2] (at 50.0 µM), 97.3% (active). For the same compound, the growth inhibition in assay [3] (setting [7]) is -4% (inactive); in assay [3] (setting [8]), 98% (active); in assay [3] (at 50.0 µM) it was 97.2% (active); in assay [4] (setting [7]), -17% (inactive); in assay [4] (setting [8]) it was 94% (active); in assay [4] (at 50.0 µM), 94.2% (active). The growth inhibition in assay [5] (setting [7]) was 9% (inactive); in assay [5] (setting [8]), 98% (active); in assay [5] (at 50.0 µM), 97.8% (active); in assay [6] (setting [7]), -19% (inactive); in assay [6] (setting [8]), 97% (active); in assay [6] (at 50.0 µM) it was 95.7% (active).

Consider `CCC(=O)OCOc1ccc(/C=C2\CCC(CN(C)C)C2=O)cc1` (centres undefined), for which the growth inhibition in assay [1] (setting [7]) was 30% (inactive); in assay [1] (setting [8]), 53% (inactive); in assay [1] (at 50.0 µM), 93.3% (active); in assay [2] (setting [7]), 23% (inactive); in assay [2] (setting [8]) it was 66% (inactive); in assay [2] (at 50.0 µM), 92.6% (active). Moreover, the growth inhibition was 40% (inactive) in assay [3] (setting [7]); 88% (active) in assay [3] (setting [8]); 92.5% (active) in assay [3] (at 50.0 µM); 29% (inactive) in assay [4] (setting [7]); 34% (inactive) in assay [4] (setting [8]); 90.9% (active) in assay [4] (at 50.0 µM). For the same compound, the growth inhibition in assay [5] (setting [7]) is 36% (inactive); in assay [5] (setting [8]), 98% (active); in assay [5] (at 50.0 µM), 84.5% (active); in assay [6] (setting [7]), 33% (inactive); in assay [6] (setting [8]), 66% (inactive); in assay [6] (at 50.0 µM) it was 90.8% (active).

With `[N-]=[N+]=CC(=O)OCC1NC(=O)C(COC(=O)C=[N+]=[N-])NC1=O` (centres undefined), the growth inhibition in assay [1] (setting [7]) was 5% (inactive); in assay [1] (setting [8]), -1% (inactive); in assay [1] (at 50.0 µM), -10.3% (inactive) and 80.2% (active); in assay [2] (setting [7]), 2% (inactive); in assay [2] (setting [8]), 6% (inactive); in assay [2] (at 50.0 µM) it was -20.1% (inactive) and 85.7% (active). The growth inhibition in assay [3] (setting [7]) was -1% (inactive); in assay [3] (setting [8]), 3% (inactive); in assay [3] (at 50.0 µM), 12.6% (inactive) and 71.3% (active); in assay [4] (setting [7]) it was -2% (inactive); in assay [4] (setting [8]), -7% (inactive); in assay [4] (at 50.0 µM), 6.1% (inactive) and 76% (active). The growth inhibition in assay [5] (setting [7]) was -1% (inactive); in assay [5] (setting [8]), -2% (inactive); in assay [5] (at 50.0 µM), 3.8% (inactive) and 85.3% (active); in assay [6] (setting [7]), 2% (inactive); in assay [6] (setting [8]), 1% (inactive); in assay [6] (at 50.0 µM), 4.15% (inactive) and 86.6% (active).
